# Data as given in PubChem BioAssay (Tox21).
# Records with an inconclusive call do not appear. Where a call stands in place of a potency, no number is given. Activity calls are given as the source filed them. Unless noted, calls come from the whole dose curve; as a rule, active = well fitted curve in the direction sought with a large enough effect in the repeat runs; inconclusive = weak or mixed curves; inactive = no such curve, though single readings can be large; an effect the other way counts as inactive or inconclusive.
# Key:
# [1] = qHTS assay to identify aromatase inhibitors - cell viability counter screen (AID 743084);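 note: cells stimulated with testosterone during compound exposure; nearly all actives have a fitted effect of over 55% in size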
# [2] = target: Aryl hydrocarbon receptor (Homo sapiens) (UniProt P35869); experiment: qHTS assay to identify small molecule that activate the aryl hydrocarbon receptor (AhR) signaling pathway (AID 743085); note: nearly all actives have a fitted effect of over 15% in size; note: potency is the fitted concentration of half-maximal effect;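 for activation: HG2L7.5c1 human HepG2 liver cells with stably integrated DRE-driven firefly reporter; series mostly up to about 70 µM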
# Aryl hydrocarbon receptor (Homo sapiens), sequence (P35869 whole entry, looked up): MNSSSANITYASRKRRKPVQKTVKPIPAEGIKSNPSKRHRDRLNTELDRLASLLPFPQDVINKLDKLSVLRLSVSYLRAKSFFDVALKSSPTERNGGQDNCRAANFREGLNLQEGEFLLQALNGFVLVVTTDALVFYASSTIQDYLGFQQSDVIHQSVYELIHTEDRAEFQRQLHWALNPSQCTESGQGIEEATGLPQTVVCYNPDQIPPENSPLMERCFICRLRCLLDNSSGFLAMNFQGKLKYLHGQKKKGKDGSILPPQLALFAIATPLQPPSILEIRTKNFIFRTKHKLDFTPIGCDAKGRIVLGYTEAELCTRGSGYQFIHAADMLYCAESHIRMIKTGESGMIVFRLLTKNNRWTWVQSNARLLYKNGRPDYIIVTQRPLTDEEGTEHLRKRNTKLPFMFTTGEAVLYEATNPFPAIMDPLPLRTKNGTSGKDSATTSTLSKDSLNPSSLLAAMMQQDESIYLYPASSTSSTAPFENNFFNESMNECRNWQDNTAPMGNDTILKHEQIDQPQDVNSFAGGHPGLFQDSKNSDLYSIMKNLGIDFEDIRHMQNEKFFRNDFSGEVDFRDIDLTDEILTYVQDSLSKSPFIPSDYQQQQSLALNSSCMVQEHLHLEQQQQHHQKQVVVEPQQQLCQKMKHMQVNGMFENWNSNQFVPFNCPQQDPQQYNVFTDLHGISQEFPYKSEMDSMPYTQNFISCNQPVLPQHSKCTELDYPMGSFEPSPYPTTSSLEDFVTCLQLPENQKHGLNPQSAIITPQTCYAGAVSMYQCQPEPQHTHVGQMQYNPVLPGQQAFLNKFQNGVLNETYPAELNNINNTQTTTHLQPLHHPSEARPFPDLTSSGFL
# Outline: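 AhR agonist activity is inferred from enhanced light output of a DRE-controlled firefly luciferase reporter in HepG2 cells, measured with ONE-Glo following 24 h treatment at 37C.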
# [3] = qHTS assay to identify small molecule that activate the aryl hydrocarbon receptor (AhR) signaling pathway - cell viability counter screen (AID 743086);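 note: HepG2 liver cells carrying the AhR DRE luciferase reporter; series mostly up to about 70 µM; nearly all actives have a fitted effect of over 45% in size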
# Outline: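 HepG2-AhR-luc (HG2L7.5c1) cells, 4000/well, were preincubated 5 h at 37C, exposed to compound in qHTS format for 24 hr at 37C, then given CellTiter-Fluor for 30 min; viability was read as fluorescence in the reporter wells.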
# [4] = target: Peroxisome proliferator-activated receptor gamma (Homo sapiens) (UniProt P37231); experiment: qHTS assay to identify small molecule agonists of the peroxisome proliferator-activated receptor gamma (PPARg) signaling pathway (AID 743094; active = well fitted activation curve with a large enough effect in the signal ratio in the repeat runs, not every such curve was filed as active; the % refers to the signal ratio)
# Peroxisome proliferator-activated receptor gamma (Homo sapiens), sequence (P37231 whole entry, looked up): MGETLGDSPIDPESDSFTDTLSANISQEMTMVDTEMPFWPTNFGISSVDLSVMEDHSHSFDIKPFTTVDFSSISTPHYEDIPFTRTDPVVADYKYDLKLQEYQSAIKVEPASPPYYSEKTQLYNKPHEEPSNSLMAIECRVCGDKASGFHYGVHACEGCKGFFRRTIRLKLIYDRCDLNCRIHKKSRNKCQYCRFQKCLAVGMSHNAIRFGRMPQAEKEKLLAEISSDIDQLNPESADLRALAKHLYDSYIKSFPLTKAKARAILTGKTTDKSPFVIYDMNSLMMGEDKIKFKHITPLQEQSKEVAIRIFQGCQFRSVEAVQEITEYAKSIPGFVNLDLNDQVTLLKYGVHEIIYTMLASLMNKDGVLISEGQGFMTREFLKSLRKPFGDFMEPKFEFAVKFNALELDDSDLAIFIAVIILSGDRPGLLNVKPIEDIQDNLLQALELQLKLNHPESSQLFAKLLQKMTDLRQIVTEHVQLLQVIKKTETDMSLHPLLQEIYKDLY
# Outline: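 Agonist activity was taken from a beta-lactamase reporter (FRET substrate, 1 h at room temperature) in HEK293H cells carrying a PPARg UAS-bla construct. Compounds in DMSO were incubated 17 h at 37C after a 5 h cell pre-incubation.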
# [5] = target: Peroxisome proliferator-activated receptor gamma (Homo sapiens) (UniProt P37231); experiment: qHTS assay to identify small molecule antagonists of the peroxisome proliferator-activated receptor gamma (PPARg) signaling pathway (AID 743191; calls by dose curve; note: series mostly up to about 63 µM; nearly all actives have a fitted effect of over 30% in size)
# Outline: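 GeneBLAzer PPARg UAS-bla HEK293H cells carrying a UAS-driven beta-lactamase reporter were plated at 3000 cells/well, preincubated 5 h at 37C, then given compound for 17 h at 37C; LiveBLAzer B/G FRET substrate was read after 1 h at room temperature.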
# [6] = qHTS assay to identify small molecule antagonists of the peroxisome proliferator-activated receptor gamma (PPARg) signaling pathway - cell viability counter screen (AID 743194); conditions: Potency: co-treated with 50 nM rosiglitazone; note: nearly all actives have a fitted effect of over 55% in size
# Outline: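 PPARg-UAS-bla HEK293H cells were plated, rested 5 h at 37 C, then treated with compounds plus rosiglitazone (50 nM final) for 17 h at 37 C; viability was then read by CellTiter-Glo luminescence after 30 min at room temperature.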
# [7] = qHTS assay for small molecule agonists of the antioxidant response element (ARE) signaling pathway (AID 743202; active = well fitted activation curve with a large enough effect in the signal ratio in the repeat runs, not every such curve was filed as active; the % refers to the signal ratio)
# Outline: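 Steps: seed ARE-bla HepG2 cells (2,000/well); incubate 5 h at 37 C; add compounds by pin tool; incubate 16 h at 37 C; add FRET substrate; read fluorescence after 2 h at RT.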
# [8] = qHTS assay for small molecule agonists of the antioxidant response element (ARE) signaling pathway - cell viability counter screen (AID 743203; calls by dose curve; note: nearly all actives have a fitted effect of over 55% in size)
# Outline: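 Viability counter screen: CellTiter-Glo luminescence, read after 30 min at room temperature, in ARE-bla HepG2 wells. Compound exposure lasted 16 h at 37C/5% CO2, following a 5 h pre-incubation of the cells after plating.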
# [9] = qHTS assay for small molecule activators of the heat shock response signaling pathway - cell viability counter screen (AID 743209); note: nearly all actives have a fitted effect of over 50% in size
# Outline: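 Cytotoxicity counter screen run in the same wells as the heat-shock bla reporter assay: HeLa HSE-bla cells, 5 h compound exposure at 37 C, viability read by CellTiter-Glo luminescence.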
# [10] = qHTS assay for small molecule activators of the heat shock response signaling pathway (AID 743210; active = well fitted activation curve with a large enough effect in the signal ratio in the repeat runs, with a control signal flat, not every such curve was filed as active; the % refers to the signal ratio;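 note: HeLa cells with beta-lactamase reporter driven by heat shock elements; series mostly up to about 63 µM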)
# Outline: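 Activation of heat shock element-controlled beta-lactamase expression is measured in HeLa cells by LiveBLAzer FRET fluorescence, with compound exposure lasting 5 h at 37 C and substrate loading 2.5 h at room temperature.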
# [11] = qHTS assay to identify small molecule agonists of the peroxisome proliferator-activated receptor delta (PPARd) signaling pathway - cell viability counter screen (AID 743211); note: nearly all actives have a fitted effect of over 55% in size
# Outline: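 qHTS cell viability: PPARd-bla HEK293H; 17 h cpd, 37C; CellTiter-Glo, luminescence at 30 min RT.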
# [12] = target: Peroxisome proliferator-activated receptor delta (Homo sapiens) (UniProt Q03181); experiment: qHTS assay to identify small molecule agonists of the peroxisome proliferator-activated receptor delta (PPARd) signaling pathway (AID 743212; calls by dose curve)
# Peroxisome proliferator-activated receptor delta (Homo sapiens), sequence (Q03181 whole entry, looked up): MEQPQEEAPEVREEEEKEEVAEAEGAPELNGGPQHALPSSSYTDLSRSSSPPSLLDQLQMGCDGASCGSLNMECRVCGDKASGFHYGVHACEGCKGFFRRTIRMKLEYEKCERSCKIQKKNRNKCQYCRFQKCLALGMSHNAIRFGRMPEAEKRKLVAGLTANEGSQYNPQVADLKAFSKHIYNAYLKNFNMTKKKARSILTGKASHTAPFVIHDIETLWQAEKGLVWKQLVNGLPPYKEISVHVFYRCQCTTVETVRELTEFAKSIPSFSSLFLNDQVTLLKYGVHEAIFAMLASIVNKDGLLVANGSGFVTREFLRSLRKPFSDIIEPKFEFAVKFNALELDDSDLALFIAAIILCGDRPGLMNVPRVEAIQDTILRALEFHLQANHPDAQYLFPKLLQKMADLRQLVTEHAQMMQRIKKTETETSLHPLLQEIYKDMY
# Outline: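 Cells expressing a UAS-driven beta-lactamase reporter (PPARd-bla HEK293H) were given test compounds after a 5 h settle and kept at 37 C. Reporter activity was then measured as FRET fluorescence using LiveBLAzer B/G substrate.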
# [13] = qHTS assay to identify small molecule antagonists of the peroxisome proliferator-activated receptor delta (PPARd) signaling pathway - cell viability counter screen (AID 743213); note: nearly all actives have a fitted effect of over 50% in size
# Outline: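 Luminescence from CellTiter-Glo, added after the bla read and incubated 30 min at room temperature, gives viability of HEK293H PPARd-bla cells exposed to compounds for 17 h at 37 C with 300 nM L165041.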
# [14] = target: Peroxisome proliferator-activated receptor delta (Homo sapiens) (UniProt Q03181); experiment: qHTS assay to identify small molecule antagonists of the peroxisome proliferator-activated receptor delta (PPARd) signaling pathway (AID 743215; active = well fitted inhibition curve with a large enough effect in the signal ratio in the repeat runs, not every such curve was filed as active; the % refers to the signal ratio;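 note: cells stimulated with agonist L165041 at 300 nM final during compound exposure; series mostly up to about 62 µM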)
# Outline: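 Agonist L165041 (300 nM final) added with compound to PPARd-bla HEK293H UAS-bla reporter cells; 17 h incubation at 37 C. Read-out: LiveBLAzer FRET substrate, 2 h at room temperature, fluorescence intensity.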
# [15] = qHTS assay to identify small molecule agonists of the farnesoid-X-receptor (FXR) signaling pathway - cell viability counter screen (AID 743218); note: nearly all actives have a fitted effect of over 45% in size
# Outline: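 Viability counter screen in the same wells: CellTiter-Glo luminescence, 30 min room-temperature incubation, measured after the beta-lactamase read. Cells were GeneBLAzer FXR-UAS-bla HEK 293T, compound-treated 16 h at 37C.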
# [16] = qHTS assay to identify small molecule antagonists of the farnesoid-X-receptor (FXR) signaling pathway - cell viability counter screen (AID 743221; active = well fitted cell-killing curve with a large enough effect in the repeat runs, not every such curve was filed as active; note: nearly all actives have a fitted effect of over 50% in size)
# Outline: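 After a 5 h settling period, FXR-bla HEK 293T cells receive compound and chenodeoxycholic acid (50 uM final) and incubate 16 h at 37 C; CellTiter-Glo luminescence, read after 30 min at room temperature, reports cell viability.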
# [17] = target: Vitamin D3 receptor (Homo sapiens) (UniProt P11473); experiment: qHTS assay to identify small molecule agonists of the vitamin D receptor (VDR) signaling pathway (AID 743222; calls by dose curve)
# Vitamin D3 receptor (Homo sapiens), sequence (P11473 whole entry, looked up): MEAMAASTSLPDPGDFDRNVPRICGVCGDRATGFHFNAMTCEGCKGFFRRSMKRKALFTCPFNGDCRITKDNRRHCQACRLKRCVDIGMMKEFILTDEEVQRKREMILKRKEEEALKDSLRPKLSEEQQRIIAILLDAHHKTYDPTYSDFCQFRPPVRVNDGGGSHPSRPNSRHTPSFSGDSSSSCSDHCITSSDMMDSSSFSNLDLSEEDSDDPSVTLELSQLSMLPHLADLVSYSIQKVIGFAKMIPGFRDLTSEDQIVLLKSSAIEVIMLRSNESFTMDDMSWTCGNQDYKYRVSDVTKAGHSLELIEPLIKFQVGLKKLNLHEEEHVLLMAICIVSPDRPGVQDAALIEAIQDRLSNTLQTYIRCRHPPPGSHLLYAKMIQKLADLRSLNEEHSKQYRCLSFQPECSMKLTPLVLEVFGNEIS
# Outline: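 Agonist mode, beta-lactamase reporter: fluorescence from LiveBLAzer B/G FRET substrate (2 h, room temperature) read after 16 h compound treatment at 37 C of VDR-bla cells, which were pre-incubated 4 h after seeding.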
# [18] = target: Vitamin D3 receptor (Homo sapiens) (UniProt P11473); experiment: qHTS assay to identify small molecule antagonists of the vitamin D receptor (VDR) signaling pathway (AID 743223; active = well fitted inhibition curve with a large enough effect in the signal ratio in the repeat runs, not every such curve was filed as active; the % refers to the signal ratio)
# Outline: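 Reporter line VDR-bla; stimulus 1alpha,25-(OH)2 vitamin D3, 3 nM final; compound co-addition, 16 h 37C/5% CO2; LiveBLAzer B/G substrate 2 h RT; fluorescence intensity.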
# [19] = target: Bile acid receptor (Homo sapiens) (UniProt Q96RI1); experiment: qHTS assay to identify small molecule antagonists of the farnesoid-X-receptor (FXR) signaling pathway (AID 743217; active = well fitted inhibition curve with a large enough effect in the signal ratio in the repeat runs, not every such curve was filed as active; the % refers to the signal ratio)
# Bile acid receptor (Homo sapiens), sequence (Q96RI1 whole entry, looked up): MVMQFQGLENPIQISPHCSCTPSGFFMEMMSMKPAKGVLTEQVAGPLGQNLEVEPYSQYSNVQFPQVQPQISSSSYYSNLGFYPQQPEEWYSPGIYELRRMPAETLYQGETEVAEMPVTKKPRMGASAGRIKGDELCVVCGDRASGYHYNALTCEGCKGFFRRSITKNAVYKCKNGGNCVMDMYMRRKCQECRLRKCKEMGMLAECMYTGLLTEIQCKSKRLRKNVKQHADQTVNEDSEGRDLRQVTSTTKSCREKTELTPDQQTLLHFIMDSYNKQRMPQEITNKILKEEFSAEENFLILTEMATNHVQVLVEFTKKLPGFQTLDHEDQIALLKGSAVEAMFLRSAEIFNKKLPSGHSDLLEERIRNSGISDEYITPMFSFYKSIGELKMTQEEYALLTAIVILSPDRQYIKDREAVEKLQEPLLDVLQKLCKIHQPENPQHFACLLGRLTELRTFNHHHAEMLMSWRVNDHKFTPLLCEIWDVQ
# Outline: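 Antagonist mode: chenodeoxycholic acid at 50 uM final stimulates a UAS-driven beta-lactamase reporter in HEK 293T FXR-bla cells during 16 h, 37C compound exposure. Read-out is FRET substrate fluorescence after 2 h at room temperature.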
# [20] = target: Bile acid receptor (Homo sapiens) (UniProt Q96RI1); experiment: qHTS assay to identify small molecule agonists of the farnesoid-X-receptor (FXR) signaling pathway (AID 743220; active = well fitted activation curve with a large enough effect in the signal ratio in the repeat runs, not every such curve was filed as active; the % refers to the signal ratio)
# Outline: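 FXR-UAS-bla HEK 293T cells carrying a UAS-driven beta-lactamase reporter were plated for 5 h at 37C/5% CO2, then exposed to DMSO-dissolved Tox21 10K compounds for 16 h at 37C. A LiveBLAzer B/G FRET substrate was loaded for 2 h at room temperature before fluorescence reading.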
SMILES,Potency [1],Potency [2],outcome [3],outcome [4],Potency [5],Potency [6],Potency [7],Potency [8],Potency [9],outcome [10],Potency [11],outcome [12],outcome [13],outcome [14],Potency [15],outcome [16],outcome [17],outcome [18],Potency [19],outcome [20]
CCCCc1c(C)nc(NCC)[nH]c1=O,inactive,inactive,inactive,inactive,inactive,inactive,inactive,inactive,inactive,inactive,inactive,inactive,inactive,inactive,inactive,inactive,inactive,–,–,–
CCC1(c2ccccc2)C(=O)NC(=O)NC1=O,inactive,inactive,inactive,inactive,inactive,inactive,inactive,inactive,inactive,inactive,inactive,inactive,–,inactive,inactive,inactive,inactive,inactive,–,–
CCOP(=O)(N=C1SCCS1)OCC,inactive,inactive,inactive,inactive,inactive,inactive,inactive,inactive,inactive,inactive,inactive,inactive,inactive,inactive,inactive,inactive,–,–,–,–
O=C1CN=C(c2ccccc2)c2cc([N+](=O)[O-])ccc2N1,inactive,inactive,inactive,inactive,inactive,inactive,inactive,inactive,inactive,inactive,inactive,inactive,inactive,inactive,inactive,inactive,inactive,inactive,–,–
O=C1OC(=O)C2C1C1(Cl)C(Cl)=C(Cl)C2(Cl)C1(Cl)Cl (stereo not given),inactive,inactive,inactive,inactive,inactive,inactive,inactive,inactive,inactive,inactive,inactive,inactive,inactive,inactive,inactive,–,inactive,–,inactive,inactive
CC(C)COP(=O)(OCC(C)C)OCC(C)C,inactive,inactive,inactive,inactive,inactive,inactive,inactive,inactive,inactive,inactive,inactive,–,inactive,inactive,inactive,inactive,inactive,–,inactive,inactive
COc1cc(OC)nc(NC(=O)NS(=O)(=O)c2ncccc2C(=O)N(C)C)n1,inactive,inactive,inactive,inactive,inactive,inactive,inactive,inactive,inactive,inactive,inactive,inactive,inactive,inactive,inactive,inactive,inactive,inactive,–,–
Nc1n[nH]c(N)n1,inactive,inactive,inactive,inactive,inactive,inactive,inactive,inactive,inactive,inactive,inactive,inactive,–,inactive,inactive,inactive,inactive,inactive,inactive,inactive
ClC(Br)Br,inactive,inactive,inactive,inactive,inactive,inactive,inactive,inactive,inactive,inactive,inactive,inactive,inactive,inactive,inactive,inactive,–,–,inactive,inactive
COP(=S)(OC)Oc1c(Cl)cc(C)cc1Cl,inactive,48.6 µM (active),inactive,inactive,inactive,inactive,inactive,inactive,inactive,inactive,inactive,inactive,–,inactive,inactive,inactive,inactive,inactive,–,–
CNC(=O)Oc1c(C(C)(C)C)cc(C)cc1C(C)(C)C,inactive,inactive,inactive,inactive,inactive,inactive,inactive,inactive,inactive,–,inactive,inactive,inactive,inactive,inactive,inactive,inactive,inactive,inactive,inactive
Cc1ncc(CNC(=O)N(CCCl)N=O)c(N)n1,inactive,inactive,inactive,inactive,inactive,inactive,inactive,inactive,inactive,inactive,inactive,inactive,inactive,–,–,–,–,–,inactive,–
Nc1ccccc1Cl,inactive,inactive,inactive,inactive,inactive,inactive,inactive,inactive,inactive,inactive,inactive,inactive,inactive,inactive,inactive,inactive,inactive,–,inactive,inactive
CNC(=O)O/N=C(\C)SC,inactive,inactive,inactive,inactive,inactive,inactive,inactive,inactive,inactive,inactive,inactive,inactive,inactive,inactive,inactive,inactive,inactive,inactive,–,–
N#CCNCC#N,inactive,inactive,inactive,inactive,inactive,inactive,inactive,inactive,inactive,inactive,inactive,inactive,inactive,inactive,inactive,inactive,inactive,–,–,–
ClCC(Cl)(Cl)Cl,inactive,inactive,inactive,inactive,inactive,inactive,inactive,inactive,inactive,inactive,inactive,–,–,inactive,–,inactive,inactive,inactive,inactive,inactive
